Laboratory results as given in PubChem BioAssay.
The source made the active and inactive calls.

How the values were obtained:
[1] = small molecules captured by biotinylated probe aFSTL3 – biochemical, small-molecule microarray, fluorescence 635/667, stem cell growth factor project, primary screen (AID 1064); settings: higher = more signal;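 also: measures binding of the biotinylated anti-FSTL3 antibody to printed compounds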
[2] = binders from COS7 lysate, DM2A8 probe, primary screen, torsin A project, cell lysate, small-molecule microarray, fluorescence 635/667 (AID 1065); settings: higher = more signal, COS7 lysate expressing mutant human TOR1A
[3] = small molecules captured by biotinylated probe aFGF2 – biochemical, small-molecule microarray, fluorescence 635/667, stem cell growth factor project, primary screen (AID 1067); settings: higher = more signal;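 also: measures binding of biotinylated aFGF2 protein to printed compounds on slides; z-score merges feature fluorescence and signal-to-noise across triplicate slides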
[4] = small molecules captured by biotinylated probe aFGF10 – biochemical, small-molecule microarray, fluorescence 635/667, stem cell growth factor project, primary screen (AID 1071); settings: higher = more signal;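 also: score merges 667 nm spot intensity and signal to noise from triplicate slides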
[5] = biological target: Neurogenic locus notch homolog protein 2 (Homo sapiens) (UniProt Q04721); experiment: small molecules binding Notch2 protein – biochemical, small-molecule microarray, 635 nm fluorescence, stem cell growth factors, primary screen (AID 1073); settings: higher = more signal
[6] = biological target: Pro-neuregulin-1, membrane-bound isoform (Homo sapiens) (UniProt Q02297); experiment: small molecules binding neuregulin-1 protein – biochemical, small-molecule microarray, fluorescence 635/667, psychiatric disease protein project, primary screen (AID 1075); settings: NRG1 binding, 635 nm fluorescence, higher = more signal;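 also: score combines 667 nm spot fluorescence with signal to noise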
[7] = tested on: Neuregulin-1 EGF-like domain; experiment: small molecules binding NRG1 EGF domain – biochemical, small-molecule microarray, 635 nm fluorescence, primary screen (AID 1081); settings: higher = more signal;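 also: binding of the protein to compounds printed on small-molecule microarray slides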
[8] = FRG1 expression reporter modulators in myotubes – cell-based, C2C12 myotubes, firefly/Renilla luciferase, luminescence, FRG1 inhibition for FSHD, primary screen (AID 1084); settings: FRG1 promoter luciferase, higher = more signal, called active from +8 up or from −8 down
[9] = small molecules captured by biotinylated probe aFST – biochemical, small-molecule microarray, fluorescence 635/667, stem cell growth factor project, primary screen (AID 1086); settings: higher = more signal;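 also: score merges 667 nm fluorescence with signal-to-noise of each printed compound spot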
[10] = binders of probe aHhip on microarray, primary screen, stem cell growth factor project, biochemical, small-molecule microarray, fluorescence 635/667 (AID 1087); settings: higher = more signal;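 also: score merges spot fluorescence at 667nm with spot signal to noise ratio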
[11] = tested on: PRMT1 (protein arginine N-methyltransferase 1); experiment: small molecules binding arginine methyltransferase PRMT1 – biochemical, small-molecule microarray, 635 nm fluorescence, primary screen (AID 1088); settings: higher = more signal;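 also: binding of Prmt1 protein to compounds spotted on small-molecule microarray slides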
[12] = growth effects on S. cerevisiae YJM789 – YJM789 clinical isolate, OD600, 24 h, basal, primary screen (AID 1089); settings: higher = more signal, called active from +8 up or from −8 down;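 also: growth of clinical yeast isolate S. cerevisiae YJM 789 seeded 1000 cells per well; test concentration not given here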
[13] = S. pombe growth modifiers, basal conditions – strain 972, OD600, 24 h, no modulator, primary screen (AID 1090);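 also: basal condition with compound alone and no growth modifier present; test concentration not given here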; settings: S. pombe 972 growth, higher = more signal, called active from +8 up or from −8 down
[14] = budding yeast growth modifiers under rapamycin – strain BY4716, OD600, 96 h, primary screen (AID 1091); also: test concentration not given here; settings: S. cerevisiae BY4716 + rapamycin, higher = more signal, called active from +8 up or from −8 down
[15] = biological target: Torsin-1A-interacting protein 2 (Homo sapiens) (UniProt Q8NFQ8); experiment: small molecules binding lysate-expressed LULL1 – cell lysate, human LULL1 lysate, 635/667 nm fluorescence, primary screen (AID 1092); settings: small-molecule microarray, hLULL1 lysate binding, 635 nm fluorescence; higher = more signal;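 also: probe is lysate of COS7 cells overexpressing human LULL1; score merges per-feature 667 nm fluorescence with signal-to-noise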
[16] = optical density change of DRC41 E. coli – strain DRC41, OD650, 24 h, E. coli filamentation project, primary screen (AID 1093);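 also: MC1000 strain lacking acrAB efflux and sulA so SOS filamentation is blocked; test concentration not given here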; settings: E. coli DRC41 growth, higher = more signal, called active from +8 up or from −8 down
[17] = probe aLefty2 binding to arrayed compounds – biochemical, biotinylated probe, 635/667 nm fluorescence, primary screen (AID 1094); settings: small-molecule microarray, higher = more signal;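 also: score merges spot fluorescence near 667 nm with spot signal-to-noise ratio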
[18] = tested on: Noggin (protein binding on small-molecule microarray); experiment: small molecules binding Noggin protein – biochemical, 635/667 nm fluorescence, primary screen (AID 1095); settings: 635 nm fluorescence, higher = more signal;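 also: score merges 667 nm feature fluorescence with signal to noise over triplicate slides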
[19] = biological target: Neurogenic locus notch homolog protein 3 (Homo sapiens) (UniProt Q9UM47); experiment: small molecules binding NOTCH3 protein – biochemical, 635/667 nm fluorescence, primary screen (AID 1096); settings: small-molecule microarray, 635 nm fluorescence, higher = more signal
[20] = probe aEGFR binding to arrayed compounds – biochemical, biotinylated probe, 635/667 nm fluorescence, primary screen (AID 1097); settings: small-molecule microarray, higher = more signal;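 also: probe is a biotinylated anti-EGFR antibody binding compounds printed on slides; score combines fluorescence near 667 nm and signal to noise of each spot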

Neurogenic locus notch homolog protein 3 (Homo sapiens), sequence (Q9UM47 whole entry, looked up): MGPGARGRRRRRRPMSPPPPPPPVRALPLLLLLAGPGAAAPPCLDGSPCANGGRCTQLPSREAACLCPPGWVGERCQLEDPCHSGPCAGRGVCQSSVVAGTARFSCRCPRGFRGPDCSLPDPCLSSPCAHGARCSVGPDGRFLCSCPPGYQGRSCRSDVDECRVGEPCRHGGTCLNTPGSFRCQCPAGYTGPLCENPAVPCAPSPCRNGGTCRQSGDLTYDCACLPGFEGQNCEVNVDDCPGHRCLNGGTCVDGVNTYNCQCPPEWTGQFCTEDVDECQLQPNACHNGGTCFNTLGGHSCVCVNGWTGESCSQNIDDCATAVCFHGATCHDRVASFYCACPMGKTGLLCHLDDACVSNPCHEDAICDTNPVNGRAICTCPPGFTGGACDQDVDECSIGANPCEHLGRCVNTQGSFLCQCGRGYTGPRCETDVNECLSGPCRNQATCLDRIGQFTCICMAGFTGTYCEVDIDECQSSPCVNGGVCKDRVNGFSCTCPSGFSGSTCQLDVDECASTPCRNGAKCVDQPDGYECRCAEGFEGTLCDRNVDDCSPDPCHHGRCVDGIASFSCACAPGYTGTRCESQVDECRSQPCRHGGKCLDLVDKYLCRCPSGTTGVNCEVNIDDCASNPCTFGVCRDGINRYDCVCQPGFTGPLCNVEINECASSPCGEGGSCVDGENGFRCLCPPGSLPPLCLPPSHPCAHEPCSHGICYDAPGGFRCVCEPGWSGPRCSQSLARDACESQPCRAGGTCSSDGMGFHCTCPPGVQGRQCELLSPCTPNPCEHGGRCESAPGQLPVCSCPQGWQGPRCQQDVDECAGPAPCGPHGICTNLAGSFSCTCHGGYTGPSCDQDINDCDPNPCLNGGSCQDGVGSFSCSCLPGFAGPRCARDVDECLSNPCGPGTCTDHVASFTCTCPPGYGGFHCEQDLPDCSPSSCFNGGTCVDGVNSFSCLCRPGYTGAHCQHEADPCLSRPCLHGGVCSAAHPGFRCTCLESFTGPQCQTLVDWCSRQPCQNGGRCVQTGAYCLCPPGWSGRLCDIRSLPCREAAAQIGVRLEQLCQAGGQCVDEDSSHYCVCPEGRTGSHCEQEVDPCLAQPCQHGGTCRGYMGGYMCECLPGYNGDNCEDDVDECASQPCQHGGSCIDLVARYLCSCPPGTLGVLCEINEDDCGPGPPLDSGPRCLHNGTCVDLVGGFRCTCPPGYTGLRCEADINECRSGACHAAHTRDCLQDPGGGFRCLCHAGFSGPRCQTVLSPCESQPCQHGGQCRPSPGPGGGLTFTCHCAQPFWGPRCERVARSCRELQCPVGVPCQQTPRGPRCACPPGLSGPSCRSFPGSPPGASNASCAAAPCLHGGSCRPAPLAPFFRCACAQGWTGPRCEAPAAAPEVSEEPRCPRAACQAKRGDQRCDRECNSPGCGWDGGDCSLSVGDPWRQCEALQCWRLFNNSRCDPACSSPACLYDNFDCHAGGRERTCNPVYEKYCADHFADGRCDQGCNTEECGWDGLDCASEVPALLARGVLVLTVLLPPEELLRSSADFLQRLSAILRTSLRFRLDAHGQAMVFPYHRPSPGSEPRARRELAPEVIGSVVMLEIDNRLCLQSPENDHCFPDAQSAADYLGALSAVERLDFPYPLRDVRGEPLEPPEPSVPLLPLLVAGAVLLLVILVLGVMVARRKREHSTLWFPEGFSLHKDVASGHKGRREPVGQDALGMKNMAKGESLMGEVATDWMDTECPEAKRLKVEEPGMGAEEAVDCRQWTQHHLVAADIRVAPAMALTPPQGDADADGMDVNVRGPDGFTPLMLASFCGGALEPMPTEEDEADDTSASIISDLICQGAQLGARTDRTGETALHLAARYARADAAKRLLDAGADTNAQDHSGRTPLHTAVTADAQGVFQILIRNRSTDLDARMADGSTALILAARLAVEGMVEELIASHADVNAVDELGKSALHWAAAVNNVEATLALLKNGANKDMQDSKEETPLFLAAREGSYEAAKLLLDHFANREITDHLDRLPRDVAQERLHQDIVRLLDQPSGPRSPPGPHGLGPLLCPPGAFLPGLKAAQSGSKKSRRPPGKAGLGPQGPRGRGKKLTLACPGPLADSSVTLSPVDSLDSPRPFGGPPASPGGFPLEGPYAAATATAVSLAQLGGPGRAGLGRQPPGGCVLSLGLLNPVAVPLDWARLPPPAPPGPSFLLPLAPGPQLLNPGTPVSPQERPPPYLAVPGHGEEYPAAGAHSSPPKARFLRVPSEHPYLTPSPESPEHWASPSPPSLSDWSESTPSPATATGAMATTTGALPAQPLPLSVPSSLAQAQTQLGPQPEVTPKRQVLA
Neurogenic locus notch homolog protein 2 (Homo sapiens), sequence (Q04721 whole entry, looked up, canonical isoform): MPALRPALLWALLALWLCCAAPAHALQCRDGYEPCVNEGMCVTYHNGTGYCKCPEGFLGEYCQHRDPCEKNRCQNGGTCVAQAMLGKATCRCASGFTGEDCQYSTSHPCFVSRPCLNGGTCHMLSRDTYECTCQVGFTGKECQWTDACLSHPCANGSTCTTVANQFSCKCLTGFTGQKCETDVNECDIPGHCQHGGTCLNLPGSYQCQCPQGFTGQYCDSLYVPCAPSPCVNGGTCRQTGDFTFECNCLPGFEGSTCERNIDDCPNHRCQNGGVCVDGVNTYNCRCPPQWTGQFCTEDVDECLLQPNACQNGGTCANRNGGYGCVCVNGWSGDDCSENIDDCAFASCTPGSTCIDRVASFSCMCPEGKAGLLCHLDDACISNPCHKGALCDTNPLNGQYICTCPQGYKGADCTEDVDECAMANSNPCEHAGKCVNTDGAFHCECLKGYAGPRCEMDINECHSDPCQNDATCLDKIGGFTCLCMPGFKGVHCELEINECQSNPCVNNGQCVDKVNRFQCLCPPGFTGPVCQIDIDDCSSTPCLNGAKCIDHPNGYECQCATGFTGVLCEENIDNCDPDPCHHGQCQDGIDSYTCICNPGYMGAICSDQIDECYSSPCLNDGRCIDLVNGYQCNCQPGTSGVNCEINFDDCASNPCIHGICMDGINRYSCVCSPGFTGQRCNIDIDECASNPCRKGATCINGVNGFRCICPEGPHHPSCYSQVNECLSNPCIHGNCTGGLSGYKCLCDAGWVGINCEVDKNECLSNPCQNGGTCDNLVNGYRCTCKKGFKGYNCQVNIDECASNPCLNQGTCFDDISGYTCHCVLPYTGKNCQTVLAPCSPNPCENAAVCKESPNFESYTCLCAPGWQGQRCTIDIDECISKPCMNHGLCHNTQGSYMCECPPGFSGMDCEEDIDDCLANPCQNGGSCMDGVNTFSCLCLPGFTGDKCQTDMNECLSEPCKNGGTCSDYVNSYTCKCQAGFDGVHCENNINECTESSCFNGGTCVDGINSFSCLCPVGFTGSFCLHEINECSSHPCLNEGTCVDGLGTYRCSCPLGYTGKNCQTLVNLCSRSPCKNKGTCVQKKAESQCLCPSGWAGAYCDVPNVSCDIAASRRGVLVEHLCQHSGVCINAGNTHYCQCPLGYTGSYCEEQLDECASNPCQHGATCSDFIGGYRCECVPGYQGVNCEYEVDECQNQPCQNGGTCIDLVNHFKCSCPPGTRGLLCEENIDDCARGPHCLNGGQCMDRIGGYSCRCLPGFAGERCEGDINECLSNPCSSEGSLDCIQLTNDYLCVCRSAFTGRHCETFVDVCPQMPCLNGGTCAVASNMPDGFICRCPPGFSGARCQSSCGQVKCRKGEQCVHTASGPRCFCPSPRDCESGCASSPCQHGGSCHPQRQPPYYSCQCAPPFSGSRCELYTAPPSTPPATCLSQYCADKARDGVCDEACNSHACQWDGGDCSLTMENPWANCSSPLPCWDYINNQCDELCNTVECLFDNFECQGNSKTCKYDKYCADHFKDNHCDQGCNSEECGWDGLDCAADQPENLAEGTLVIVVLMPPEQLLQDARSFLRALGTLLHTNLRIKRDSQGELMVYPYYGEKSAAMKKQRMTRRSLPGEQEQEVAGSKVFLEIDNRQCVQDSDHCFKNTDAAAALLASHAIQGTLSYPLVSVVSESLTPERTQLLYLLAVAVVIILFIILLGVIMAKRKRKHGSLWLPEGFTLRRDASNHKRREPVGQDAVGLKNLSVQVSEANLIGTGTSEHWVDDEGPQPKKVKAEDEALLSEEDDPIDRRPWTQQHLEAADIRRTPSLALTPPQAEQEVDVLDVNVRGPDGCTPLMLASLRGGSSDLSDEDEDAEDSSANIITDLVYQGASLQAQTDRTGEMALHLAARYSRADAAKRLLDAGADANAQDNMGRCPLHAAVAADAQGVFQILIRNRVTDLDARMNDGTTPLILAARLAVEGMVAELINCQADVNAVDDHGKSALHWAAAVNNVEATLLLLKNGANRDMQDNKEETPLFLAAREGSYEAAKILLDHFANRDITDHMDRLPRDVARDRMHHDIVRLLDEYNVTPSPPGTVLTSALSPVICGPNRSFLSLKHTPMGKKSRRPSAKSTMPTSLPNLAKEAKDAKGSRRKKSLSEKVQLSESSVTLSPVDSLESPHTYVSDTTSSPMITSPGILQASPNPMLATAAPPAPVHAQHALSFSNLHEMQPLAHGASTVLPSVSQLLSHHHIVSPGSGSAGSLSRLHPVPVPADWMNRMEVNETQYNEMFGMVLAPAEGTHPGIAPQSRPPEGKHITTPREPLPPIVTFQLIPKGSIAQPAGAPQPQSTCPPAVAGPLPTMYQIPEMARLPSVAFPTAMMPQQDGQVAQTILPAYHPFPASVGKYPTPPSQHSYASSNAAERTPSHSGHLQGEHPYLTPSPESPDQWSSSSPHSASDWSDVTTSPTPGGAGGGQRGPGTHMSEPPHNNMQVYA

SMILES	composite z-score [1]	composite z-score [2]	composite z-score [3]	composite z-score [4]	composite z-score [5]	composite z-score [6]	composite z-score [7]	z-score [8]	composite z-score [9]	composite z-score [10]	composite z-score [11]	z-score [12]	z-score [13]	z-score [14]	composite z-score [15]	z-score [16]	composite z-score [17]	composite z-score [18]	composite z-score [19]	composite z-score [20]
C=CCOC(=O)[C@@H]1[C@H]2C(=O)O[C@H](c3ccccc3)[C@H](c3ccccc3)N2[C@H](c2ccc(OCCOC(=O)[C@@H]3C[C@@H]4C(=O)N[C@@H](CCCC[N+](C)(C)C)C(=O)N4[C@@H]3c3cccc(OCCO)c3)cc2)[C@@]12C(=O)Nc1ccc(I)cc12	0.443	0.54	0.0378	0.291	0.872	0.498	1.23	3.07 (inactive)	0.493	-0.117	1.56	1.02 (inactive)	-0.945 (inactive)	0.115 (inactive)	2.94	-0.674 (inactive)	-0.0063	1.47	1.13	0.0321
COc1ccc(C(O)C2C=CC3C(=O)NC(=O)C3N2Nc2ccccn2)c2ccccc12 (stereo not given)	-0.37	0.184	0.0467	0.246	0.388	1	0.741	0.87 (inactive)	0.119	-0.0994	-0.385	-0.327 (inactive)	-0.0861 (inactive)	0.188 (inactive)	1.02	-0.794 (inactive)	-0.132	-0.127	0.223	-0.107
CN1C(=O)C2C=CC(C(O)c3cc(C(F)(F)F)cc(C(F)(F)F)c3)N(N3CCCCC3)C2C1=O (stereo not given)	0.104	-0.392	0.0173	0.395	1.41	0.416	0.892	0.215 (inactive)	0.498	-0.335	1.34	1.69 (inactive)	0.763 (inactive)	1.63 (inactive)	2.65	-0.627 (inactive)	0.254	-0.297	0.688	0.153
N#Cc1ccc(NN2C(C(O)c3c(F)cccc3Cl)C=CC3C(=O)N(c4ccccc4)C(=O)C32)cc1 (stereo not given)	0.394	0.187	0.199	0.63	1.69	1.97	0.456	-1.14 (inactive)	1.18	0.0053	1.19	0.432 (inactive)	1.62 (inactive)	2.48 (inactive)	3.53	-0.62 (inactive)	0.222	-0.109	1.06	-0.244
CO[C@H]1O[C@H](CO)[C@@H](OC(=O)Nc2ccc(Br)cc2)[C@H](OC(=O)c2cc3ccccc3[nH]2)[C@H]1OC(=O)c1cc2ccccc2[nH]1	-0.31	1.05	-0.11	0.724	0.606	0.844	1.07	-0.483 (inactive)	0.237	-0.0253	1.39	-1.96 (inactive)	-1.59 (inactive)	-0.654 (inactive)	2.48	2.05 (inactive)	0.0166	0.514	0.944	0.0686
C=CCOC(=O)[C@@H]1[C@H]2C(=O)O[C@H](c3ccccc3)[C@H](c3ccccc3)N2[C@H](c2ccc(OCCOC(=O)[C@@H]3C[C@@H]4C(=O)N5CCC[C@H]5C(=O)N4[C@@H]3c3ccc(O)cc3)cc2)[C@@]12C(=O)Nc1ccc(I)cc12	-0.354	-0.0315	-0.0958	0.235	0.666	0.596	1.19	-0.804 (inactive)	0.965	-0.069	1.42	-0.577 (inactive)	0.687 (inactive)	2.09 (inactive)	2.55	1.75 (inactive)	-0.207	1.51	0.565	-0.242
COC(=O)[C@@]1(Cc2ccc(F)cc2)[C@@H]2[C@@H](CC(=O)[C@H]2CC(=O)C(=O)N(C)C)CN1C(=O)c1ccccc1	0.367	-0.178	0.287	0.855	1.76	1.3	1.18	-0.439 (inactive)	2.33	0.33	0.781	0.658 (inactive)	2.12 (inactive)	2.7 (inactive)	2.43	-0.874 (inactive)	0.288	0.221	1.08	0.4
COCCOC(=O)N1C(=O)[C@@]2(c3cc(C#CCCO)ccc31)[C@H](C(=O)N1CCN(c3ncccn3)CC1)[C@H]1C(=O)O[C@H](c3ccccc3)[C@H](c3ccccc3)N1[C@@H]2c1ccccc1OCCO	-0.545	0.217	-0.0546	0.537	1.3	1.37	1.15	-0.428 (inactive)	0.335	-0.0296	1.55	0.335 (inactive)	0.411 (inactive)	3.34 (inactive)	2.98	1.84 (inactive)	-0.114	0.791	0.846	0.268
CN(C)C(=O)[C@]1(Cc2ccccc2N=[N+]=[N-])N=C(c2ccc(OCCCO)cc2)O[C@@H]1c1ccccc1	0.127	0.227	0.0901	0.071	1.31	1.78	1.13	-2.65 (inactive)	0.627	-0.374	1.39	-0.958 (inactive)	-2.29 (inactive)	-0.195 (inactive)	3.02	0.677 (inactive)	0.149	1.21	0.905	-0.0512
